Screening data deposited in PubChem by Buhrlage Lab, Dana-Farber Cancer Institute and Novartis Institutes for BioMedical Research (Cambridge, Mass).
Shown are actives, neighbours in structure and some others; about 3.4% of the full set was active somewhere.
OTUD3 block: human OTUD3 deubiquitinase inhibition | purified OTUD3, Ub-rhodamine fluorescence, 2 h | inhibition, % at 25 µM | 47,000 tested, 0.7% active | AID 1645858
USP28 inh: human USP28 deubiquitinase inhibition; Q96RU2; purified USP28, Ub-rhodamine cleavage fluorescence, 30 min; inhibition, % at 25 µM; 47,000 tested, 3% active
Target sequence (Q96RU2 whole entry, looked up): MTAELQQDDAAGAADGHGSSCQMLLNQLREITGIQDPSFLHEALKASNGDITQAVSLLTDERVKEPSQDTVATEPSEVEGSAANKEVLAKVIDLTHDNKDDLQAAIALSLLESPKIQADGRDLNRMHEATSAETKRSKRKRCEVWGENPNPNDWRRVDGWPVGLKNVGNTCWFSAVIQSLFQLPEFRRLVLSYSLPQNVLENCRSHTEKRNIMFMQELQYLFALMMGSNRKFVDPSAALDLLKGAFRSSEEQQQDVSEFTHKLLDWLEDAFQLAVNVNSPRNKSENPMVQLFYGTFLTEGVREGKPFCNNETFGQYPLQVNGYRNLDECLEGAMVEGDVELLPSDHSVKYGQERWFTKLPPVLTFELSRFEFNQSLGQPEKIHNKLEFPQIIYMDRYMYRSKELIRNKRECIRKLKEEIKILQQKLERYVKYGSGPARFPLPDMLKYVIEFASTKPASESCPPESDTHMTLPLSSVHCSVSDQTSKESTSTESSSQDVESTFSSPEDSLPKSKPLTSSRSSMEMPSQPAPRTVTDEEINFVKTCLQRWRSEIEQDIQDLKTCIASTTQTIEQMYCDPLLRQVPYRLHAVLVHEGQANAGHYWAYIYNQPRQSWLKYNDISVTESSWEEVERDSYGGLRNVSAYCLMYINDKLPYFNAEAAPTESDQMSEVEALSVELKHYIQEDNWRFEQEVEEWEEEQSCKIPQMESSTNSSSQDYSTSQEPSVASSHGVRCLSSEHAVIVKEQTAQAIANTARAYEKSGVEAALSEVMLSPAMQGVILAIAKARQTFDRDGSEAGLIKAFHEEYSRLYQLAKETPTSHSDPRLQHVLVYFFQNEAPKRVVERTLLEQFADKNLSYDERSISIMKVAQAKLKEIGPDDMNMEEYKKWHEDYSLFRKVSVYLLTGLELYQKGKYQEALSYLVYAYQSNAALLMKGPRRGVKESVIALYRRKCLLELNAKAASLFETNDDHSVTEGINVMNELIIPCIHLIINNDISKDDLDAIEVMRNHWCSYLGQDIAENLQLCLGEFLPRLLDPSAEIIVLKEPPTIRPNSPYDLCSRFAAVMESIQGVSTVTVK
* = called active by the depositor; x = not tested or not shown. No stated cut-off is given here; in the data, active means inhibition above about 30%; inactive means the rest.

SMILES	OTUD3 block	USP28 inh
Cc1ccc(C(=O)NCc2ccc(C(=O)Nc3cccc(C)c3)o2)cc1	2	24
CC(=O)c1cccc(NC(=O)c2cc3cccnc3n(C)c2=O)c1	-12	-11
Cn1c2ccccc2c(=O)c2c(=O)n(Cc3ccco3)c(-c3ccccc3F)nc21	-4	-11
COc1ccc(C(=O)Nc2cccc(-c3csc(C)n3)c2)cc1OC	-16	46*
Cc1ccc(C(CNC(=O)COc2ccccc2)N2CCCCC2)o1 (stereo unspecified)	-5	-13
CCc1ccc(S(=O)(=O)Nc2ccc(-c3nnc(-c4ccccc4)o3)cc2)cc1	11	33*
CSc1nnc(-c2csc(-c3cccc(C(F)(F)F)c3)n2)n1C	7	78*
O=C(CSc1ccc(-c2cccc([N+](=O)[O-])c2)nn1)Nc1cccc(F)c1	5	40*
O=C(CSc1ncn(-c2ccccc2)n1)Nc1ccc(Cc2ccncc2)cc1	15	46*
CC(C)c1cc(C(=O)NCc2cccnc2-n2cccn2)c2ccccc2n1	-2	-7
Cc1cc(N2CCN(c3ncccn3)CC2)nc2ccc(NC(=O)Cn3nc([N+](=O)[O-])c(Br)c3C)cc12	44*	42*
N#Cc1ccc(NC(=O)Nc2cccn(Cc3ccccc3Br)c2=O)cc1	45*	63*
COc1cc(-c2ccccc2)c(O)c(O)c1-c1ccccc1	91*	96*
COc1cn(CC(=O)Nc2cccc(Cl)c2)c(CSc2ccccc2)cc1=O	-9	-6
COc1cc(NCc2nc3scc(-c4ccccc4)c3c(=O)[nH]2)cc(OC)c1	-17	-16
Cc1ccc(C(=O)N2CCC([C@@H]3C[C@H](C(F)F)n4nc(C(C)(C)C)cc4N3)CC2)cn1	-72	-53
CN1CCN(Cc2cccnc2)C(=O)C12CCN(c1ncccn1)CC2	-22	-44
O=C(NCc1ccccc1)N1C[C@H]2CC[C@@]3(N=C(c4ccccc4)NC3=O)[C@H]2C1	9	14
COc1ccc(-c2cc(-c3ccc(F)cc3)[nH]c(=O)c2C#N)cc1	24	16
Cc1ccccc1CC(=O)NC(C)C(=O)Nc1nc2ccccc2[nH]1 (stereo unspecified)	1	6
Cc1ccc(CN(C)C(=O)c2cccc3cccnc23)c(C)c1	-4	-3
CN(C)C(Cc1ccccc1)C(=O)c1ccc2c(c1)NC(=O)CO2 (stereo unspecified)	-9	6
Cc1noc(NS(=O)(=O)c2ccc(NC(=O)COc3ccc(N(C)C(=O)c4ccc(Cl)cc4)cc3)cc2)c1C	0	x
CCOC(=O)c1csc(-c2cc(C)on2)n1	7	4
CCCCCn1c(=O)c2sccc2n2c(CCC(=O)NC3CCCCCC3)nnc12	10	13
SMILES	OTUD3 block	USP28 inh
Cc1cc(=O)n(CC(=O)Nc2ccccc2F)c(N2CCCCC2)n1	-4	-7
CC(C)(C)C(=O)NC(c1ccccc1)c1nnc(N2CCOCC2)o1 (stereo unspecified)	12	74*
CCC(=O)Nc1nc2cc(NC(=O)c3cc(OC)c(OC)c(OC)c3)ccc2s1	-32	-23
O=C1C[C@@H](O)[C@H](O)[C@@]23O[C@@]12C1(Oc2cccc4cccc(c24)O1)[C@@H]1O[C@@H]1[C@@H]3O	33*	46*
CC(=O)c1cccc(NC(=O)c2sc(-c3ccccc3)nc2C)c1	8	33*
O=c1c2ccccc2nc(N2CCN(Cc3ccccc3)CC2)n1-c1ccccc1	-3	-13
CCc1nc2ccc(C(=O)Nc3nc(-c4ccc5c(c4)CCN5C(=O)c4cccc(C)c4)c(C)s3)cc2nc1CC	9	9
Cc1cccc(NC(=O)CN2C(=O)CC(c3ccccc3)=Nc3ccccc32)c1C	9	0
Cc1cc(C)c(C(=O)CSc2nnc(-c3ccccc3)o2)cc1C	-17	-16
CC(=O)Nc1ccc(SCC(=O)Nc2cc(-c3cc(C)c(C)cc3C)nn2-c2ccccc2)cc1	4	-16
O=C(Cc1ccccc1F)Nc1nc(-c2ccco2)c(-c2ccco2)s1	58*	43*
C[C@@H]1O[C@@H](O[C@H]2[C@H](O[C@H]3[C@H](O[C@H]4CC[C@@]5(C)[C@@H](CC[C@]6(C)[C@@H]5CC=C5[C@@H]7CC(C)(C)CC(=O)[C@]7(C)CC[C@]56C)[C@@]4(C)CO)O[C@H](C(=O)O)[C@@H](O)[C@@H]3O)OC[C@@H](O)[C@@H]2O)[C@H](O)[C@H](O)[C@H]1O	19	49*
FC(F)(F)c1cccc(-c2nc(-c3ccccn3)no2)c1	0	6
O=c1c(NCc2ccc(F)cc2)nccn1-c1ccc2c(c1)OCCO2	2	19
CC(=O)Nc1ccc(Oc2cncc(Cl)c2)nc1	6	-3
CCCCCSc1ncnc2c1sc1nc(C(C)C)c3c(c12)CCC3	-6	-10
O=S(=O)(Nc1ccc2oc(-c3ccncc3)nc2c1)c1ccccc1	16	32*
Cc1ccc(-n2nc(C(=O)Nc3ccc(C)cn3)c3ncn(C)c(=O)c32)cc1	36*	27
Cc1ccc(NC(=O)Cn2nc3ccc(C(=O)NCc4ccccc4)cn3c2=O)cc1F	2	-2
O=C(Cn1c(NCc2ccccc2)nc2ccccc21)NCC(F)(F)F	10	27
O=C(CSc1ccc(-c2ccncc2)nn1)Nc1ccc(Cl)cc1	15	10
CC(C)c1ccc(NC(=O)C2CCN(S(=O)(=O)c3cccc4cnccc34)CC2)cc1	-10	45*
COc1ccc(OC)c2c(C)cc(N3CCN(S(=O)(=O)c4ccc5c(c4)CCCN5S(C)(=O)=O)CC3)nc12	0	44*
CN=C(N)NCCC/C=C/CCCC(C)CC(C)C1OC(=O)/C=C/C(C)C(O)CC(O)C(C)C(O)CCC(C)C(O)CC2(O)OC(CC(OC(=O)CC(=O)O)CC(O)CC(O)C(C)C(O)/C=C/C1C)CC(O)C2O (stereo unspecified)	6	53*
Cc1ccc(-c2nc(Cn3nnc(-c4nc(-c5ccccn5)no4)c3C)c(C)o2)cc1	-176	-215
SMILES	OTUD3 block	USP28 inh
COc1ccc(S(=O)(=O)Nc2ccc3c(c2)CCN3C(=O)C2CC2)cc1OC	6	2
COc1cc(-c2ccno2)ccc1S(=O)(=O)Nc1ccc(C#N)cc1	-10	-7
CC(=O)O[C@@H](C/C=C(\C)C(=O)O)[C@@H](C)[C@H]1C[C@H](OC(C)=O)[C@@]2(C)C3=CC[C@H]4C(C)(C)[C@H](O)CC[C@]4(C)C3=CC[C@]12C	17	45*
O=C(NCc1ccc(Cl)cc1)c1csc(C(=O)NC2CC2)n1	-4	4
CCCc1cc(=O)[nH]c(N2CCN(c3ccccc3OC)CC2)n1	9	10
COc1cccc(CNC(=O)C2Oc3ccccc3NC2=O)c1 (stereo unspecified)	1	-2
O=c1cc(CN2CCc3ccccc3C2)nc2nc(NCc3ccccc3)[nH]n12	3	8
Cc1cc(-c2ccc(S(=O)(=O)NCc3ccc4c(c3)OCO4)s2)on1	2	6
CCCOc1cccc(C(=O)Nc2ccc(-n3cnnn3)cc2)c1	6	47*
O=C(COC(=O)c1cc(Cl)c2c(c1)OCO2)Nc1ccc2[nH]c(=O)[nH]c2c1	31*	51*
COc1ccc(CNC(=O)[C@H](C)N2C(=O)N3CCc4c([nH]c5ccc(OC)cc45)[C@@]3(C)C2=O)cc1	-7	33*
COc1cc2c(c(O)c1Cl)C(=O)OC(C)C2 (stereo unspecified)	10	14
Cc1ccc(Cn2c(C(=O)O)c(CNCc3cccc(Cl)c3)c3ccc(C)cc32)cc1	12	33*
CN1C[C@@H]2C[C@H](NS(=O)(=O)c3cccc(Cl)c3)CN2Cc2ccccc21	-13	-21
COc1ccc(OC)c(NC(=O)C2Oc3ccccc3NC2=O)c1 (stereo unspecified)	-8	51*
